# From PubChem BioAssay
# This is a sample that favours compounds with a hit; in the whole collection about 2.4% have one here.
# PLC-beta3 inh – inhibitors of human phospholipase C beta3 | AID 720704 | inhibition, % at 12.2 µM | Purified PLC-beta3, fluorogenic substrate, fluorescence | 370,000 compounds, 0.18% hits; in the data active = inhibition above about 11%
# PLC-gamma1 inh – PLC-gamma1 (human) inhibition, primary screen. P19174. purified PLC-gamma1, fluorogenic substrate, fluorescence. inhibition, % at 12.2 µM. 370,000 compounds, 0.84% hits. AID 720700; in the data active = inhibition above about 9.5%
# LEDGF integ inh – blocks HIV-1 LEDGF/p75-dependent DNA integration | inhibition, % at 3.7 µM | TR-FRET IN-LEDGF/p75 DNA integration, Eu/Cy5 | 370,000 compounds, 0.64% hits;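 active = inhibition above the screen-wide mean plus 3 SD, cut at about 13% in these data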;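 also: signal is the Cy5 over europium emission ratio at 671 and 618 nm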
# UHRF1 MBD2 ctr – human UHRF1 methylated DNA binding inhibitors; 370,000 compounds, 0.75% hits; Q96T88; UHRF1 binding to methylated oligo, TR-FRET; inhibition, % at 4.4 µM; in the data active = inhibition above about 21%;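 also: UHRF1 SRA domain binding a hemimethylated CpG hairpin DNA probe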
# MBD2 DNA inh – blocks human MBD2 binding to methylated DNA; Q9UBB5; TR-FRET, MBD2 binding to methylated oligonucleotide; inhibition, % at 4.4 µM; 370,000 compounds, 0.31% hits; AID 686964; in the data active = inhibition above about 13%
# Target sequence (Q9UBB5 whole entry, looked up): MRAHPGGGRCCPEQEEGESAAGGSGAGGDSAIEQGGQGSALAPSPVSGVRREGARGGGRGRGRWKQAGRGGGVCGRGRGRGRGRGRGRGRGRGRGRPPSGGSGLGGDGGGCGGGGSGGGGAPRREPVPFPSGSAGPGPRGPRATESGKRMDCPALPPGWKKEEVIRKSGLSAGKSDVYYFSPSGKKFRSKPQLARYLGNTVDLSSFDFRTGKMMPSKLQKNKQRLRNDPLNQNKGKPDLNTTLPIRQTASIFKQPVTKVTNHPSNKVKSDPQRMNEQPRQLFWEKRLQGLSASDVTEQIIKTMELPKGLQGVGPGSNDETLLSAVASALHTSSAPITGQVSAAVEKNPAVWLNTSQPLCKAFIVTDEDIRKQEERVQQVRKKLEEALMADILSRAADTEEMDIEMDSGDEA
# IN multimer up – counter-screen for LEDGF/p75 integration inhibitors: HIV-1 integrase multimerization activators | TR-FRET HIV-1 integrase multimerization, biochemical | shares compounds with LEDGF integ inh | activation, % at 7.7 µM | 2,000 compounds, 17% hits; in the data active = activation above about 8.9%
# TRFRET interf – optically interferes with TR-FRET readout in LEDGF counter-screen. 2,000 tested, under 10 active. inhibition, % at 7.7 µM. shares compounds with LEDGF integ inh. TR-FRET optical interference counterscreen, HIV-1 IN multimerization;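 active = inhibition above the mean over all tested compounds plus 3 SD, which no compound reached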
# IN-LEDGF confirm – LEDGF/p75-dependent HIV-1 integration inhibition, confirmation; inhibition, % at 3.7 µM; 2,000 compounds, 36% hits; AID 1053136; shares compounds with LEDGF integ inh; TR-FRET LEDGF/p75-dependent HIV-1 integration, biochemical; in the data active = inhibition above about 14%
# Numbers stand for hits; n = inactive; x = no result given.
SMILES,PLC-beta3 inh,PLC-gamma1 inh,LEDGF integ inh,UHRF1 MBD2 ctr,MBD2 DNA inh,IN multimer up,TRFRET interf,IN-LEDGF confirm
Cn1c(SCc2ccc(C(C)(C)C)cc2)nnc1-c1ccco1,n,n,n,n,n,x,x,x
CC(C)c1ccc(NC2=NCC(=O)N2Cc2cccs2)cc1,n,n,n,n,n,x,x,x
CC(C)C[C@H]1COc2cccc(F)c2S(=O)(=O)N1Cc1cn(Cc2ccc(C(F)(F)F)cc2)nn1,n,n,n,n,n,x,x,x
CC1=NN(c2cccc(C(=O)O)c2)C(=O)/C1=C\C=C/c1ccccc1,n,n,16,n,n,n,n,16
CCCCNC(=O)C1c2ccccc2C(=O)N(c2ccc(OC)cc2)C1c1ccc(OC)cc1 (stereo not drawn),n,n,n,n,n,x,x,x
CN(C)c1ccc(-c2nnc(-c3cccs3)o2)cc1,n,n,n,n,n,x,x,x
CC(/C=N/n1c(-c2ccccc2)n[nH]c1=S)=C\c1ccco1,n,n,16,n,n,n,n,n
O=C(O)C(c1ccccc1)N1C(=O)/C(=C\c2ccc(O)c(O)c2)SC1=S (stereo not drawn),n,n,23,n,n,n,n,51
COc1ccc(S[C@]2(C(=O)N3CCOCC3)CC(=O)N(C(=O)C3CC3)[C@@H]2c2ccc(OC)cc2)cc1,n,n,n,n,n,x,x,x
Cn1c(NC(=O)c2ccco2)cc(=O)n(C)c1=O,n,n,24,n,n,n,n,n
O=C(Nc1ccc2c(c1)Cc1ccccc1-2)NC1CCCCN(Cc2cccc(Cl)c2)C1=O (stereo not drawn),n,n,n,n,n,x,x,x
COC(=O)C[C@@H]1CC[C@@H]2[C@H](COc3ccc(NC(=O)c4ccc(F)c(F)c4)cc3C(=O)N2C)O1,n,n,n,n,n,x,x,x
O=C(NN=Cc1ccccc1C(F)(F)F)c1cc(-c2ccc(Cl)cc2)n[nH]1,n,n,n,n,n,x,x,x
O=C1c2c(O)cc(O)cc2O[C@H](c2ccc(O)c(O)c2)[C@H]1O,n,n,23,n,n,n,n,n
CC1=NN(c2ccccc2)C(=O)/C1=C/C=C/C=C/N(C)C,n,n,23,n,n,16,n,n
O=[N+]([O-])c1ccc(Cl)c2c1C1C=CCC1C(c1ccccn1)N2 (stereo not drawn),n,n,n,n,n,x,x,x
CCOC(=O)[C@@]12CN(C(=O)OC(C)(C)C)CC=C1N(Cc1ccc(OC)cc1)C(=O)[C@H]2CC(=O)NCC12CC3CC(CC(C3)C1)C2,n,n,n,n,n,x,x,x
COC(=O)[C@]12C[C@H](CC(=O)N3CCN(C(=O)c4ccco4)CC3)C(=O)N(Cc3ccc(Cl)cc3Cl)C1=C[C@H](C1CCCC1)O[C@@H]2C,n,n,n,n,n,x,x,x
CC(=O)C1=C(O)C(=O)N(CCc2c[nH]c3ccccc23)C1c1ccco1 (stereo not drawn),n,n,15,n,n,n,n,n
COC(=O)[C@]12C[C@H](CC(=O)NCc3cccc4ccccc34)C(=O)N(CCC3=CCCCC3)C1=C[C@H](C1CCCC1)O[C@@H]2C,n,n,n,n,n,x,x,x
Oc1c(CN2CCOCC2)cc(CN2CCOCC2)c(O)c1CN1CCOCC1,n,n,20,n,n,n,n,n
Cn1ncc([N+](=O)[O-])c1C(=O)Nc1ccc(-c2nc3ccccc3o2)cc1,n,n,35,n,n,n,n,n
O=C(CN(C(=O)c1csnn1)c1ccc2c(c1)OCCO2)NCc1ccccc1,n,n,26,n,n,n,n,n
CN(C)S(=O)(=O)c1ccc(C(=O)Nc2cc(=O)n(C)c(=O)n2C)cc1,n,n,44,n,n,n,n,n
CC1(C)N([O-])C(c2cccs2)=C[N+]1=O,n,n,24,n,n,n,n,29
SMILES,PLC-beta3 inh,PLC-gamma1 inh,LEDGF integ inh,UHRF1 MBD2 ctr,MBD2 DNA inh,IN multimer up,TRFRET interf,IN-LEDGF confirm
O=C(CN1CCc2onc(-c3ccc(-n4cc(COc5ccc([N+](=O)[O-])cc5)nn4)cc3)c2C1=O)N1CCOCC1,n,n,n,n,n,x,x,x
CC(/C=N/n1c(-c2ccncc2)n[nH]c1=S)=C\c1ccco1,n,n,16,n,n,n,n,n
CO[C@H]([C@H](C)/C=C/N(C)C=O)[C@@H](C)C(=O)CC[C@H](C)[C@H](O)[C@H](C)[C@H]1OC(=O)/C=C/C(C)=C/C[C@H](O)C[C@@H]2C=CC[C@@H](C[C@H](OC)[C@@H](C)[C@@H](OC)C[C@@H](OC)[C@@H]1C)O2,n,n,n,n,n,x,x,x
CO[C@@]12[C@@H]3N[C@@H]3CN1C1=C(C(=O)C(N)=C(C)C1=O)[C@@H]2COC(N)=O,n,n,15,n,n,n,n,n
C/C(=N\NC(=O)c1cc(O)ccc1O)c1cccc(NC(=O)c2ccc(Cl)cc2)c1,n,n,41,n,n,19,n,16
O=C1c2c(O)cc(O)cc2O[C@@]12c1c(cc(O)c3c1O[C@H](c1ccc(O)cc1)[C@@H](O)C3)O[C@@H]2c1ccc(O)cc1,n,n,18,24,n,13,n,39
COc1ccccc1OCCSc1nc2ccccc2c(=O)[nH]1,n,n,n,n,n,x,x,x
Cc1cc(NC(=O)C(C)SCC(=O)OC(C)C(=O)Nc2ccccc2C)no1 (stereo not drawn),n,n,n,n,n,x,x,x
CC(=O)Nc1ccc(NC(=O)c2c([N+](=O)[O-])cnn2C)cc1,n,n,n,n,n,x,x,x
COc1ccc(-c2cc(-c3nnc(SCC(=O)N4CCOCC4)n3N)[nH]n2)cc1,n,n,n,n,n,x,x,x
